In publication PMC7819943, “Rice protein-binding microarrays: a tool to detect cis-acting elements near promoter regions in rice”:
Over roughly 68,000 sequences, “fluorescence intensity (a.u.)” has its median near 9,100; the highest 2% begin near 16,000. For the sample, the highest values were picked, then their nearest neighbours and some sequences at random.

The sequences below were run against OsWRKY34 (Oryza sativa, UniProt Q0JBA9 1-250) (assay: protein-binding microarray (RPBM); PBS, 2% BSA, 51.3 ng/ul salmon testes DNA, 50 uM zinc acetate, 200 nM TF, 25 C, 1 h; high values mean tight binding). Conditions: protein: recombinant; tags: N-terminal polyhistidine and DsRed monomer fusion (pET32a); label: CyDye5-dUTP incorporated in the synthesized complementary strand; 3' TTTTT single-stranded linker to array surface; dsDNA, one strand shown.
In short: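 Per-feature fluorescence intensity (arbitrary units), read on an Axon 4000B scanner, is the binding signal. Transcription factors carrying an N-terminal polyhistidine tag and DsRed fusion were expressed in E. coli BL21-CodonPlus and purified on Ni–NTA. A custom Agilent array, made double-stranded by primer extension with Cy5-dUTP and blocked with 2% BSA, was incubated with 200 nM protein in PBS, 2% BSA, salmon testes DNA and 50 µM zinc acetate at 25 °C for 1 h and then washed.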

OsWRKY34, sequence (Q0JBA9 entry or part of it): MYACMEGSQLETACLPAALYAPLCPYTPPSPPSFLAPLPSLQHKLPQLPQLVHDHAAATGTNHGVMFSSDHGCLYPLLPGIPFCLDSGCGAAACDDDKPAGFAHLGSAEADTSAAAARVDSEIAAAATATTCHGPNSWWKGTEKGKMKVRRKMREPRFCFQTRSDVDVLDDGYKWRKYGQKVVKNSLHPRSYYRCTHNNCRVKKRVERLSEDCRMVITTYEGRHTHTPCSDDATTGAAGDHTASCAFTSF

Sequence | binding signal
ACCGACCTACTTAATTGCCTCCTGCCAAAATGACCCTTTACGGAGTCACCTAGTGCAG | 9140 fluorescence intensity (a.u.)
CTCTCTCCTACTGTAGGCCACCACCACCGCGACCGCACGACGGAGTCACCTAGTGCAG | 9340 fluorescence intensity (a.u.)
CGCCACCATCGCTGCGCCGCCATCGCCACCACCGCAGCCGCGGAGTCACCTAGTGCAG | 8840 fluorescence intensity (a.u.)
ACCGACTCAAAAACCTAACGGCACTTTTTTTATTTTCAACCGGAGTCACCTAGTGCAG | 10600 fluorescence intensity (a.u.)
AACTGAATTGTTGGTTTTTTCGGTTTTCGGTTGTCAGTTCCGGAGTCACCTAGTGCAG | 11900 fluorescence intensity (a.u.)
GGAGATACGGCGAGGGGAGGGGACGGAGGGGCGGGGTGCGCGGAGTCACCTAGTGCAG | 24700 fluorescence intensity (a.u.)
CTATTCTTGTGCATTCTGTTTTTTATCGTACATGCTACAGCGGAGTCACCTAGTGCAG | 11800 fluorescence intensity (a.u.)
GGTTAGAGATACATACATATTATACCTGATTCACCTCACTCGGAGTCACCTAGTGCAG | 8060 fluorescence intensity (a.u.)
TTGACGCCGTTGACTTTTCTAAACATATTTGACTATTCGTCGGAGTCACCTAGTGCAG | 22300 fluorescence intensity (a.u.)
TGAGACAAAGCACATTCTACCCAAGGCCAGTTGCACCAACCGGAGTCACCTAGTGCAG | 8080 fluorescence intensity (a.u.)
TCAGTAGCATTTCCGGGTCCCATCTATATGGACTAATTTTCGGAGTCACCTAGTGCAG | 9100 fluorescence intensity (a.u.)
CTTAATCGGTATGGGGAGAGTGTTCTTATTGTTTCATTTACGGAGTCACCTAGTGCAG | 16800 fluorescence intensity (a.u.)
CCAAAAACCTCTACTCTTCCGCGTCTTGGAAAATTCTTCTCGGAGTCACCTAGTGCAG | 9300 fluorescence intensity (a.u.)
ATGTTTGACTTTTTTTTAAAAAATTTATATTTTTTTAAATCGGAGTCACCTAGTGCAG | 8390 fluorescence intensity (a.u.)
CGTCATATTTGCACCGTTTGGGTAGGGTGGGGATGGGGTGCGGAGTCACCTAGTGCAG | 18700 fluorescence intensity (a.u.)
ACTTGTTTTACGTTCGGCTAATTAGCTGTTTGACCGTTTCCGGAGTCACCTAGTGCAG | 15300 fluorescence intensity (a.u.)
CCTCCTTTGTTCTTGCTCCTCTTTGCACGCAAAGAATCGGCGGAGTCACCTAGTGCAG | 9110 fluorescence intensity (a.u.)
ACCGATGACTTTTGGCAAAACTTACAGTAAAACTGCTTATCGGAGTCACCTAGTGCAG | 8850 fluorescence intensity (a.u.)
GTTGCGGGGTGGGTGGTGGCGTTGCGGGAGGAGGAGGGAGCGGAGTCACCTAGTGCAG | 23100 fluorescence intensity (a.u.)
ATACTAGGCTGTATCTCTCTCGCTCTCTTGTTGTTCCCTCCGGAGTCACCTAGTGCAG | 18200 fluorescence intensity (a.u.)
AAATGTGGAATGGTTGGCCTGGGTTGGCTTGGGACGAGCTCGGAGTCACCTAGTGCAG | 17000 fluorescence intensity (a.u.)
GGGATGGATGTGCTGGGTTGGTGGCTGGTTGGCTGGCCGGCGGAGTCACCTAGTGCAG | 11000 fluorescence intensity (a.u.)

Sequence | binding signal
TTCTTCGTTTTTCTGAGTACGATCTCCCAGGGTTATAATCCGGAGTCACCTAGTGCAG | 8850 fluorescence intensity (a.u.)
CAGGCGACCACCTCCAGCTCCGCGCCATCTCCATGTCATCCGGAGTCACCTAGTGCAG | 10800 fluorescence intensity (a.u.)
TATATATTGTTTTTTTTTACGTTGTTGGTTCCGGATGTGACGGAGTCACCTAGTGCAG | 9930 fluorescence intensity (a.u.)
CTAGAAGGTGACTTTTCCAACTCAACTCTCGTTTTTTCACCGGAGTCACCTAGTGCAG | 11500 fluorescence intensity (a.u.)
GCAACCAACATCCCGGCGGCGAGCTCGTACGTACCAAATCCGGAGTCACCTAGTGCAG | 10800 fluorescence intensity (a.u.)
GGGCGACAAGCACGCGTATACCCATCTATCATCCCGCTCCCGGAGTCACCTAGTGCAG | 8390 fluorescence intensity (a.u.)
TGCTAAACCTGTGGTGTTAAATCTGGCTGGTTGCCTGTCTCGGAGTCACCTAGTGCAG | 9280 fluorescence intensity (a.u.)
GGCTTTGTATTTTGGTGTTGAGTCCCTTCCATACAAGAACCGGAGTCACCTAGTGCAG | 8040 fluorescence intensity (a.u.)
GGTGGTTTGAATTTGGTGTGGCGTTTTTCTTGGGCAGGGGCGGAGTCACCTAGTGCAG | 21500 fluorescence intensity (a.u.)
ATTATTAATAAAACTCATTCTATAACTCTGGACTAATTCGCGGAGTCACCTAGTGCAG | 8200 fluorescence intensity (a.u.)
GATCGCTCCATAAACATGCAATATATCAATTTTAACTTTTCGGAGTCACCTAGTGCAG | 8900 fluorescence intensity (a.u.)
GAGTACTCGTCCGGGGTTTTTAACTTTTTGCCACTTTTAACGGAGTCACCTAGTGCAG | 9100 fluorescence intensity (a.u.)
TTTAAATAAAACGAATGGTCAAACGTTGATAAAAAGTCAACGGAGTCACCTAGTGCAG | 13300 fluorescence intensity (a.u.)
TGCCACCACCTTACCCTTTGCCAACATGCATCCGCTCCAACGGAGTCACCTAGTGCAG | 19100 fluorescence intensity (a.u.)
CATATCTAACTTTTGACCATCCGTTTTATTTAAAAAAATACGGAGTCACCTAGTGCAG | 8310 fluorescence intensity (a.u.)
CATCTTCGCAGCAACTCAGTCATCAGCCCATAGCCATTTACGGAGTCACCTAGTGCAG | 8950 fluorescence intensity (a.u.)
GTAGGCTTTTGTTTCGGGTGGGATAATATCTTGGGGAAAGCGGAGTCACCTAGTGCAG | 20700 fluorescence intensity (a.u.)
TTGTTTCCTATACTTCCTACCAAATGTTCTGATTTTACTGCGGAGTCACCTAGTGCAG | 9520 fluorescence intensity (a.u.)
GCGGCTTCTTCTCGGGGTGGATTTGGTGGTGGTTTTTTTTCGGAGTCACCTAGTGCAG | 21500 fluorescence intensity (a.u.)
TTTGACACCGTTGATTTTTTAATATGTGTTTGACCATTCGCGGAGTCACCTAGTGCAG | 9260 fluorescence intensity (a.u.)
TCCCTAAATATTTGACGCCATTGACTTTTTTAAACATGTTCGGAGTCACCTAGTGCAG | 11200 fluorescence intensity (a.u.)
GAGGTTAGCTCGCCTCTGATTGGGTTGGTTGGGTGGTCGGCGGAGTCACCTAGTGCAG | 10100 fluorescence intensity (a.u.)

Sequence | binding signal
CGACTGCAGCTGATCCGGATTCAACACGGACATAGTACACCGGAGTCACCTAGTGCAG | 8550 fluorescence intensity (a.u.)
GAGGACTGGGCGAAGGGGTGGAAGAAAATGTGGTTGTCGACGGAGTCACCTAGTGCAG | 8580 fluorescence intensity (a.u.)
AATACCAAGTTTATTTCTCACCTGCATTTTAGATTCTCATCGGAGTCACCTAGTGCAG | 9050 fluorescence intensity (a.u.)
CTCGTGTGTCTTGCGGGCGGGTGATCTTTCCACATACAGACGGAGTCACCTAGTGCAG | 19200 fluorescence intensity (a.u.)
GGTTTAGGCTGTGTTTAGTTCTTTTTTTAATTTTTTTTAACGGAGTCACCTAGTGCAG | 16500 fluorescence intensity (a.u.)
TACCGATGGGGCTCTTATACTCCAACTCTTGCCCTGTTTACGGAGTCACCTAGTGCAG | 9020 fluorescence intensity (a.u.)
AAACTGCCAGCTTTCTGCATCTCTCCGCCCTCATGATGCGCGGAGTCACCTAGTGCAG | 9490 fluorescence intensity (a.u.)
TCTGTTATATTTACTATCCATACTATACGTGTAAATTTTACGGAGTCACCTAGTGCAG | 10200 fluorescence intensity (a.u.)
TTGACACCATTGACTTTTTTAAACATGTTTGACCGTTCGTCGGAGTCACCTAGTGCAG | 15100 fluorescence intensity (a.u.)
TTCTGAATGTGATTGAATTAATTGGACTTGCGTTGACCTTCGGAGTCACCTAGTGCAG | 11700 fluorescence intensity (a.u.)
TTAACTTTTACTCTAATTTATTCTCCTGTACCTTTTTATACGGAGTCACCTAGTGCAG | 8250 fluorescence intensity (a.u.)
ACCACCGCCGCGGCGGCGTCGCCCACGCCGTGCCGCCCCGCGGAGTCACCTAGTGCAG | 8160 fluorescence intensity (a.u.)
TCATTTCTGTGTGTGTTTTGGAGGTGGGTGAGGGTCTGTTCGGAGTCACCTAGTGCAG | 9920 fluorescence intensity (a.u.)
AACTTTACAATTTTTTTATGTCATCCATGTCACATGTTTTCGGAGTCACCTAGTGCAG | 9030 fluorescence intensity (a.u.)
GTCCTTAACGACGTCGTTGACTTTTCACATAACATTATACCGGAGTCACCTAGTGCAG | 17300 fluorescence intensity (a.u.)
TATATCACATTTAATTATTTTTCCCATGTTCTTGTTTTAACGGAGTCACCTAGTGCAG | 9480 fluorescence intensity (a.u.)
CCATCATCTCTCGATCCATCTCCAGCAAGTTACCTATAAACGGAGTCACCTAGTGCAG | 9580 fluorescence intensity (a.u.)
TTCACGTGTGTTTTGTGTAGTTTTCTACCAGTTTGTTGAACGGAGTCACCTAGTGCAG | 8470 fluorescence intensity (a.u.)
GCTCTCTCTCTCTCTCTCTCTCGCTGTCTCTCTCCCTCCCCGGAGTCACCTAGTGCAG | 9110 fluorescence intensity (a.u.)
ACTATTACTTCTATTTTCTAGTATTTTTTTTTGTTTCTCTCGGAGTCACCTAGTGCAG | 13500 fluorescence intensity (a.u.)
GGGTTACGGCTGCAAGCTTGTTCTCTCCAGATGGGGAGTTCGGAGTCACCTAGTGCAG | 10400 fluorescence intensity (a.u.)
AGGAGGGGAGGCGCGGCGGAGGAGAAGAGGTGGGGATGGACGGAGTCACCTAGTGCAG | 10000 fluorescence intensity (a.u.)

Sequence | binding signal
ACGAACGGTCAAACATGTGCTAAAAAGTCAACGGTGTCAACGGAGTCACCTAGTGCAG | 15900 fluorescence intensity (a.u.)
AAGACATTGCATCAACCGTCTTGCCAATCTATGTTTTCTACGGAGTCACCTAGTGCAG | 8280 fluorescence intensity (a.u.)
TCGTCGGTGGTGTGGGGAGGAGAAGATGGCCGGAGAGGAACGGAGTCACCTAGTGCAG | 15000 fluorescence intensity (a.u.)
GAGGGTGGGTGCTTGCTGGCCAGACATTAAAACAATGTGTCGGAGTCACCTAGTGCAG | 9670 fluorescence intensity (a.u.)
CCCCGTCGTTGTCGCCACCTACTTCTACCTGCGCGGATTCCGGAGTCACCTAGTGCAG | 10800 fluorescence intensity (a.u.)
ACCAAACCCACGGCCTGGCCCACTGTCAGTACTAAGATAGCGGAGTCACCTAGTGCAG | 9120 fluorescence intensity (a.u.)
CTTCTTCGATCTCCGGCAATCGCTCCATCGATCGGCGCTTCGGAGTCACCTAGTGCAG | 8370 fluorescence intensity (a.u.)
GTCGCCATCTTCCCATCCCCGCGCCGCCGTCCACCATGAGCGGAGTCACCTAGTGCAG | 17200 fluorescence intensity (a.u.)
GCCGGATCCAGATCTCCACCGCCTCGCCTCGCCGCGCCGCCGGAGTCACCTAGTGCAG | 10400 fluorescence intensity (a.u.)
CAACAGACTCTTCCCCTTCGCTCGCTCGCCTCCTCTTTCCCGGAGTCACCTAGTGCAG | 8220 fluorescence intensity (a.u.)
AGGACACCTTAGCATTCAGCCATCTTATTTCTCTGTATTACGGAGTCACCTAGTGCAG | 9420 fluorescence intensity (a.u.)
GAGATGGATGTGTGGTGATGGCCTAGGATGTGGGATGGATCGGAGTCACCTAGTGCAG | 8160 fluorescence intensity (a.u.)
CTAACACATTCATCACATGATTAAAATTTTATTATTTATACGGAGTCACCTAGTGCAG | 8510 fluorescence intensity (a.u.)
AAATATTTGACGCCGTTGACTTTCTTAAACATGTTTAACTCGGAGTCACCTAGTGCAG | 15700 fluorescence intensity (a.u.)
TCTTCACATGCTATTTTGTGTTATTCTTGCCTATAAATGACGGAGTCACCTAGTGCAG | 8310 fluorescence intensity (a.u.)
CGTCGTGGCGGGTTCATCGGGAGGGGATTATTGATTTAGTCGGAGTCACCTAGTGCAG | 21100 fluorescence intensity (a.u.)
CCTTCGATTGACCTCCTCATCCTCTTCCCCTGCTTTCTTTCGGAGTCACCTAGTGCAG | 9720 fluorescence intensity (a.u.)
TGGGTTTTATTTTCCCATTCTTTCGAGCTATTTTGACGGACGGAGTCACCTAGTGCAG | 8220 fluorescence intensity (a.u.)
CCTTTGACTTTTTGATAAACGTTTGACCTTTCGTCTTATTCGGAGTCACCTAGTGCAG | 22800 fluorescence intensity (a.u.)
GCGCTTCTGACCACCACGTGCATTTCCATTTCCCGCTGCACGGAGTCACCTAGTGCAG | 12700 fluorescence intensity (a.u.)
